Our source for the Potency values is PubChem BioAssay (Tox21).

Records with an inconclusive call do not appear. Where a call stands in place of a potency, no number is given. Activity calls are given as the source filed them. The call rests on the fitted dose curve; in most records, active means well fitted activation curve with a large enough effect in the repeat runs; inconclusive means weak or mixed curves; inactive means flat fitted curve, though single readings scatter.

This assay is described as follows: A CellTox Green Cytotoxicity Assay to monitor cytotoxicity in HEK293 cells - 16 hour (AID 1224888). Further: nearly all actives have a fitted effect of over 35% in size. To be noted: CellTox Green fluorescence; series mostly up to 76.8 µM. From the text:
National Center for Advancing Translational Sciences [NCATS]
NIH Chemical Genomics Center [NCGC]
U.S. Environmental Protection Agency [EPA]
National Institutes of Environmental Health Sciences [NIEHS]
National Toxicology Program [NTP]
Cell-based models are critical for drug discovery. Determining the natural cytotoxic effects resulting from test compounds is an essential research activity. A CellTox Green Cytotoxicity Assay to monitor cytotoxicity in real time of continues cell culture during 40 hours of the compound treatment was used to screen Tox21 10K library compounds in Hek293 cells. CellTox Green Cytotoxicity Assay is a nonlytic, homogeneous, biofluorescent method to measure cytotoxicity in cell culture after experimental manipulation. The assay system uses a proprietary asymmetric cyanine dye that is excluded from viable cells but preferentially stains the dead cell's DNA. […] Viable cells produce no appreciable increases in fluorescence. Therefore, the fluorescence signal produced by the binding interaction with dead cell DNA is proportional to cytotoxicity.
The mixture of Hek293 cell suspension and reagents were dispensed at 600cells/6 ul/well in 1536-well tissue culture treated black solid bottom plates using a Multidrop dispenser. After the assay plates were incubated at a 37 C/5% CO2 incubator for 5 hours, 23 nL of compounds dissolved in DMSO, positive and negative controls was transferred to the assay plate by a pintool work station. The plates were incubated at 37 C for 40 hours. The fluorescence intensity were measured at 0h, 8h, 16h, 24h, 32h and 40h time points using ViewLux plate reader during compound treatment.
With `O=C(O)Cc1ccccc1`, the Potency result was “inactive”.
Regarding `CCCOC(=O)c1ccccc1C(=O)OCCC`, the Potency result is “inactive”.
Turning to `Nc1nc(N)nc(NC2CC2)n1`, the Potency result is “inactive”.
As to `FC(F)(F)c1ccc(Cl)cc1`, the Potency entry is “inactive”.
As for `C=CCN=C=S`, the Potency entry is “inactive”.
To `COP(=S)(OC)Oc1ccc(SC)c(C)c1` belongs “inactive”.
As for `OCc1ccco1`, the Potency entry was “inactive”.
With `CC[N+](=O)[O-]`, the Potency entry is “inactive”.
For `CNC(=O)O/N=C/C(C)(C)S(C)(=O)=O`, the Potency entry is “inactive”.
Regarding `O=C(O)c1cc(Oc2ccc(C(F)(F)F)cc2Cl)ccc1[N+](=O)[O-]`, the Potency entry was “inactive”.
As to `C=CC(=O)OCCCCCC(C)C`, the Potency result was “inactive”.
For the compound `N#CN=C(N)N`, the Potency entry was “inactive”.
In the case of `O=[N+]([O-])c1ccc(Cl)cc1`, the Potency entry was “inactive”.
Take `Cl/C=C/Cl`: the Potency entry is “inactive”.
With `O=C(O)COc1ccccc1`, the Potency entry was “inactive”.
`CCCCC(CC)C(=O)Cl` (stereo not given): the Potency result is “inactive”.
For the compound `Sc1ccccc1`, the Potency entry was “inactive”.
Turning to `Cc1cccc(C)c1NC(=O)CN1CCCC1=O`, the Potency entry is “inactive”.
For the compound `C=CC(=O)OCC(CC)CCCC` (stereo not given), the Potency result was “inactive”.
Turning to `Cc1cccc(N)c1`, the Potency entry was “inactive”.
Regarding `CN(C)C(=O)Nc1cccc(C(F)(F)F)c1`, the Potency entry is “inactive”.
With `CCOP(=S)(OCC)Oc1ccc([N+](=O)[O-])cc1`, the Potency result was “inactive”.
In the case of `CCOC(=O)CC(SP(=O)(OC)OC)C(=O)OCC` (stereo not given) it was “inactive”; in that of `O=S(=O)(O)OOS(=O)(=O)O`, “inactive”.
With `CNc1cnn(-c2cccc(C(F)(F)F)c2)c(=O)c1Cl`, the Potency entry is “inactive”.
`Cc1ccccc1N`: the Potency result is “inactive”.
Turning to `CNC(=O)O/N=C/C(C)(C)S(C)=O` (stereo not given), the Potency entry was “inactive”.
For the compound `CCNc1nc(Cl)nc(NC(C)C)n1`, the Potency result is “inactive”.
Turning to `O=C(O)CCCc1ccc(N(CCCl)CCCl)cc1`, the Potency entry was “inactive”.
For `Oc1c(Br)cc(Br)cc1Br`, the Potency entry is “inactive”.
On to `O=P1(NCCCl)OCCCN1CCCl` (stereo not given), for which the Potency result is “inactive”.
`CNCC(O)c1ccc(O)cc1` (stereo not given): the Potency result was “inactive”.
In the case of `Nc1cc(Cl)cc(Cl)c1` it was “inactive”; in that of `CN(C)C(=O)Cl`, “inactive”; in that of `CC(=O)/C=C/c1ccccc1`, “inactive”.
Consider `CCOP(=S)(OCC)Oc1cc(C)nc(C(C)C)n1`, for which the Potency entry was “inactive”.
Regarding `Oc1ccc(Cl)cc1`, the Potency entry is “inactive”.
In the case of `O=C(O)C(Br)Br` it was “inactive”; in that of `OCC(O)CCl` (stereo not given), “inactive”; in that of `COc1nc(NC(C)C)nc(NC(C)C)n1`, “inactive”.
